Source: PubChem (several laboratories)
GSH fluor: GSH bead compound fluorescence profile. fluorescence (KMESF) at 10 µM. GSH beads flow cytometry, compound fluorescence 488/530 nm; stronger effect = higher value. hit rate 0.25% among 190,000; in the data active means fluorescence above about 89;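 further: glutathione beads carrying GST-tagged Bcl family fusion proteins plus one bare bead set; values are compound well signal with DMSO vehicle wells as background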
EP2 modulator: modulates human prostaglandin E2 receptor EP2 signaling. induction, % at 25 µM. P43116. hit rate 0.83% among 260,000. EP2-expressing cells, cAMP HTRF FRET, PGE2 co-stimulation. AID 940;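 active means compounds whose cAMP rise, as percent of the full-agonist control response, exceeds 60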;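 further: rat C6 glioma line stably carrying human EP2 under a CMV promoter; the protocol text gives 20 µM as final concentration; 100% = response of wells given 1 µM PGE2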
Target sequence (P43116 whole entry, looked up): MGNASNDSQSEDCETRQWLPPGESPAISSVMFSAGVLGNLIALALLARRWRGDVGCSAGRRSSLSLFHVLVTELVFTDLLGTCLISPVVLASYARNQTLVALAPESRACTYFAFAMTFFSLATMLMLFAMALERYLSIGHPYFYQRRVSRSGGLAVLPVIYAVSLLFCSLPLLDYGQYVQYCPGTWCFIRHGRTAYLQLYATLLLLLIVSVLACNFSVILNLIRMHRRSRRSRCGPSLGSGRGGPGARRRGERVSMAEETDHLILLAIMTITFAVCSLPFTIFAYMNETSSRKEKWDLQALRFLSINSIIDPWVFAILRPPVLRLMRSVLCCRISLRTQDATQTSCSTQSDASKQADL
Efa HMGR inh: blocks class II HMG-CoA reductase of Enterococcus faecalis | purified E. faecalis HMGR, NADPH absorbance 340 nm kinetic | inhibition, % at 10 µM | AID 1066 | hit rate 0.41% among 190,000;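 active means inhibition above a set limit, the median over all tested compounds plus 3 SD, cut at about 9.5% in these data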;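 further: enzyme runs in reverse so mevalonate oxidation gives rising NADPH absorbance; 0% = complete reaction with DMSO and 100% = background rate lacking mevalonate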
EP2 antag: EP2 receptor (human) inhibition | P43116 | C6 glioma cells expressing human EP2, cAMP TR-FRET; cells stimulated with saturating PGE2 | inhibition, % at 25 µM | hit rate 0.52% among 260,000 | AID 1422;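 active means percent inhibition above 40 after rounding to a whole number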;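 further: rat C6 glioma host cells with rolipram phosphodiesterase inhibitor present; the protocol text gives 20 µM as final concentration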
Avidin fluor: avidin bead compound fluorescence profile | Avidin beads, compound fluorescence 488/530 nm, flow cytometry; stronger effect = higher value | fluorescence (KMESF) at 10 µM | hit rate 0.38% among 220,000 | AID 1775; in the data active means fluorescence above about 47
* hit, by the source's call; x = not tested or not shown; + = active, no number; ! = a repeat was not active. An excerpt weighted towards active compounds, which were near 2.1% of everything screened.

SMILES	GSH fluor	EP2 modulator	Efa HMGR inh	EP2 antag	Avidin fluor
CCN1/C(=C/C(C)=C/c2sc3ccccc3[n+]2CC)Sc2ccccc21	10	-255.4	1.4	+	5
COc1ccc2cc(CN(CC3CCCO3)C(c3nnnn3C3CCCC3)C(C)C)c(=O)[nH]c2c1 (stereo unspecified)	x	39.9	x	3.7	x
COc1cccc(N2CC(=O)N(c3cccc(OC)c3)CC2=O)c1	18	14.1	9.7*	15.2	9
Cc1ccc(Cn2cccc2C2=NC(C)CO2)cc1 (stereo unspecified)	38	44.2	-5.4	12.5	2
CC1CCN(C(=O)CSc2nnc(COc3ccc(Cl)cc3)n2C)CC1	x	16.2	x	10.5	x
O=C(Cn1ccnc1-c1ccccc1)NC(c1ccccc1)c1cccnc1 (stereo unspecified)	x	10.7	x	8.5	x
CCOc1ccc(S(=O)(=O)N(C)C)cc1-c1nc2c(C(C)(C)C)nn(C)c2c(=O)[nH]1	10	14.4	-4.5	36.5	21
O=C(Cc1cccs1)NC(c1ccccc1)c1ccccc1	24	29.5	2.9	4.5	5
CCCC(=O)Nc1sc2c(c1C#N)CCCCC2	16	-26.6	1.9	10.5	5
Cc1cc(C)n2ncc(C(=O)NCc3ccccc3)c2n1	264*	30.0	2.9	6.1	7
Cn1c(=O)c(C(=O)CCl)c(N)n(Cc2ccccc2)c1=O	18	-9.9	2.8	-1.5	10
Cc1cc([N+](=O)[O-])nn1CC(=O)Nc1ccc(F)cc1	14	-19.8	11.4*	7.5	10
Cc1ccc(S(=O)(=O)NCc2c(Cl)cccc2Oc2ccccc2)cc1	x	68.6*	x	10.0	7
CC(=O)c1ccc(NC(=O)c2sc3cc(Cl)ccc3c2Cl)cc1	x	-12.0	x	11.5	x
C=CCn1c2cc(C)sc2c2cnn(CC(=O)N3CCCC(C)C3)c(=O)c21 (stereo unspecified)	x	-36.8	x	x	x
CCOC(=O)Nc1c(C(=O)OC)[nH]c2cccc(OC)c12	28	-16.6	2.1	9.9	57*
COc1ccc(-c2cc(C#N)nc(N3CCN(C)CC3)n2)cc1	24	-11.8	-2.8	6.7	5
CC1(C)NC(=O)N(CC(=O)Nc2nc(-c3ccc(F)cc3)cs2)C1=O	5	-0.5	-0.1	x	195*
Cc1onc(-c2c(Cl)cccc2Cl)c1NC(=O)N(C)N	x	-10.5	x	3.2	49*
CCOC(=O)c1ccc(NC(=O)CSc2nnc(Cn3c(=O)sc4ccccc43)n2C)cc1	26	0.5	-11.6	x	89*
CNc1cc(CS(=O)c2ccccc2)nc(-c2ccccc2)n1 (stereo unspecified)	21	-8.0	-5.5	14.6	33
CCOc1ccc2c(c1)sc(N)[n+]2Cc1cc(C)cc2cccnc12	12	46.2	-10.6	5.2	12
CN(C[C@@H](Cc1cccc2ccccc12)N(C[C@H](Cc1ccccc1)N(CCc1ccccc1)N=O)N=O)N=O	20	19.9	12.4*	12.8	4
COc1ccc(CNCCSc2nnnn2C)c(OC)c1OC	13	5.2	1.3	14.2	13
COc1cccc(OC)c1C(=O)Nc1nc2ccc(C)cc2s1	x	-20.8	x	11.2	x
SMILES	GSH fluor	EP2 modulator	Efa HMGR inh	EP2 antag	Avidin fluor
CCCc1nc2sc3c(=O)[nH]cnc3c2c2c1CCCC2	x	71.7*	x	7.3	8
O=S(=O)(c1ccc(Br)cc1)N1CCN(S(=O)(=O)c2ccc(Br)cc2)CC1	x	-1.4	x	41.6*	x
CC(NC(=O)/C(=C\c1ccco1)NC(=O)c1ccccc1Br)C(=O)O (stereo unspecified)	13	25.3	10.4*	2.9	7
COCCn1c(C)cc(C(=O)CSc2nc3ccccc3c(=O)[nH]2)c1C	13	-52.9	-6.3	3.7	35
CCCCN(CCCC)C(=O)C1(P(=O)(c2ccccc2)c2ccccc2)CCC1	x	84.9*	x	5.9	7
COc1cc(OC)cc(C(=O)N2CCN(Cc3cccc(C)c3)CC2)c1	x	-42.9	x	8.9	x
CCOC(=O)CSc1ccc(-c2nc3cc(C)c(C)cc3[nH]2)cn1	33	-62.2	-1.7	57.3*!	15
CCOC(=O)c1c(CN(CC)CC)oc2ccc(OC)cc12	14	27.9	11.7*	13.2	8
COc1ccc(NC(=O)N(Cc2cc3cc(C)ccc3[nH]c2=O)CC2CCCO2)cc1 (stereo unspecified)	x	-47.5	x	6.6	7
CC1(C)CC(N(Cc2cnn(C3CCCCC3)c2)Cc2ccccn2)CC(C)(C)N1	x	-12.1	x	8.1	x
CC(=O)c1cc(F)c(N2CCN(C(=O)COc3ccc(F)cc3)CC2)cc1C	93*	-63.9	-2.8	17.8	5
COCC(C)n1c(C)cc(C(=O)CSc2nc3ccccc3c(=O)[nH]2)c1C (stereo unspecified)	16	62.0*	-0.2	6.9	33
Cc1n[nH]c(C)c1Sc1ccccc1N=Cc1cc(Cl)cc([N+](=O)[O-])c1O	51	20.6	0.5	9.0	4
COc1ccc(/C=C/C(=O)NCCn2c(C)cc3ccccc32)cc1OC	16	-40.4	-6.7	114.0*	6
COc1ccc(N(C(=O)c2ccco2)C(C(=O)NC2CCCCC2)c2ccccc2)cc1 (stereo unspecified)	19	61.5*!	0.4	10.6	20
CC(C)COP(=O)(OCC(C)C)C(Nc1ccccc1)c1ccccc1 (stereo unspecified)	x	70.4*	x	3.3	9
CC1CC(C)N(C(=O)c2cc(-c3ccccc3)on2)C(C)C1 (stereo unspecified)	x	-9.9	x	13.2	x
O=C(CSc1nc(C2CC2)nc2ccccc12)c1ccccc1	x	56.4	x	18.3	x
CCOc1ccc2nc(NC(=O)c3ccc(OC)cc3OC)sc2c1	x	-25.6	x	6.5	x
O=C(CNS(=O)(=O)c1ccccc1)OCC(=O)c1cccs1	x	29.7	x	14.3	x
Cc1ccsc1C(=O)C1CCCN(Cc2cc(F)ccc2-n2cccn2)C1 (stereo unspecified)	14	39.7	18.0*	3.5	2
COc1ccc(C(=O)CCN2CCCCCC2)cc1	13	2.3	-1.1	6.8	32
CCN1CCN(C(c2cc3cc4c(cc3[nH]c2=O)OCCO4)c2nnnn2Cc2ccccc2)CC1 (stereo unspecified)	x	-19.6	x	10.6	x
Cc1ccc2nc(N3C(=O)C(O)=C(C(=O)c4ccco4)C3c3cccs3)sc2c1 (stereo unspecified)	23	31.2	-2.1	75.4*!	24
O=C(O)CC(c1ccccc1)c1ccccc1	6	12.3	-0.8	6.2	7
SMILES	GSH fluor	EP2 modulator	Efa HMGR inh	EP2 antag	Avidin fluor
Cc1ccc(-c2nn(C(C)(C)C)c3ncnc(NS(=O)(=O)c4ccc([N+](=O)[O-])cc4)c23)cc1	23	61.5*	-5.1	10.8	10
O=C(NC(=O)N1CCN(c2ccc([N+](=O)[O-])cn2)CC1)c1c(Cl)cccc1Cl	x	6.0	x	9.7	49*
CCC(CO)NCc1ccc(OC2CCCC2)cc1 (stereo unspecified)	140*	0.9	1.0	7.8	4
O=c1c2c(n3cnnc3n1-c1ccccc1)-c1ccccc1CC21CCCC1	5	20.1	-2.6	6.5	13
Cc1cc(=S)c2ccccc2[nH]1	x	10.1	x	2.5	7
CCC1CCCCN1S(=O)(=O)c1cc(Cl)ccc1Cl (stereo unspecified)	x	28.8	x	4.4	x
CCC(C)NC(=O)C1c2cc(OC)c(OC)cc2C(=O)N(C)C1c1cccs1 (stereo unspecified)	22	30.4	1.1	12.3	67*
Cc1ccc(C)c(NC(=O)c2nc(-c3ccccc3)n(-c3ccccc3)n2)c1	21	45.3	-7.6	-0.8	12
